Growth inhibition, inhibition and outcome data for 20 compounds are collected here from PubChem BioAssay.

A number with no mark means an inactive call. For some of these results: Measured potencies and affinities stand elsewhere. Calls of active or inactive are those of the source. Unless noted, the rule behind the calls is not given here.

Test [1] can be described thus: antimalarial activity against Dd2 strain (AID 2302;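 active = growth inhibition above 50% at the single 2 µM test dose, taken to imply half-maximal potency below 2 µM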;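 note: 0% = DMSO untreated growth and 100% = chloroquine plus artemisinin killed control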). The following applies: P. falciparum Dd2 in RBCs, LDH growth readout, 72 h; at 2 µM; hits give high values.
Test [2] is described as follows: HepG2 cytotoxicity, primary screen, cytotoxicity control for P. falciparum antimalarial project, cell-based, ATP luminescence (AID 2303;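 active = inhibition above 50%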;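 note: 0% = DMSO wells and 100% = digitonin-killed cells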). The settings on record: HepG2 viability, 24-48 h, at 10 µM, hits give high values.
In test [3] the target is L-lactate dehydrogenase (Plasmodium falciparum (isolate CDC / Honduras)) (UniProt Q27743). Put plainly: PfLDH activity inhibition – cell lysate, 3D7 strain, counter-screen for P. falciparum growth inhibition project (AID 2304).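 Note: 0% = vehicle and 100% = reference inhibitor.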 The following applies: P. falciparum 3D7 crude extract, LDH APAD/NBT absorbance; at 2 µM; hits give high values. In general terms: A counterscreen serves to expose hits that act by an unwanted route or on another target.
Chain of L-lactate dehydrogenase (Plasmodium falciparum (isolate CDC / Honduras)) (Q27743 whole entry, looked up): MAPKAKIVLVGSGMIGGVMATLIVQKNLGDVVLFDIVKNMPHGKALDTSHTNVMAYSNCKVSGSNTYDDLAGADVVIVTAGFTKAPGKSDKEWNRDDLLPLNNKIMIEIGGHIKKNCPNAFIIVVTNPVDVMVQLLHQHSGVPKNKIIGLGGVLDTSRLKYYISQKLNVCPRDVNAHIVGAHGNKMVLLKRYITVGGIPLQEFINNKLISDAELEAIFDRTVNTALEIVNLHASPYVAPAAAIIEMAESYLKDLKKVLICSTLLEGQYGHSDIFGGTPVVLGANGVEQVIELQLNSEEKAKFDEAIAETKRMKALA

Test [4] can be described thus: inhibition of 3D7 malaria parasite growth – strain 3D7 (AID 2306).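 Note: 0% = DMSO wells and 100% = chloroquine plus artemisinin control wells.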 The following applies: P. falciparum 3D7 erythrocytic growth, LDH absorbance, 72 h; at 2 µM; hits give high values.
Test [5] deals with Calcium-dependent protein kinase 1 (Plasmodium falciparum (isolate 3D7)) (UniProt P62344). Kind of test: PfCDPK1 kinase inhibitors, biochemical, TCAMS library (AID 1159585; cut-off not given, nearly all actives have IC50 up to about 0.98 µM;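 note: inhibitors leave more ATP so luminescence rises with inhibition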). The following applies: recombinant PfCDPK1, Kinase-Glo ATP depletion luminescence. For orientation: Kinase-Glo measures the ATP left after a reaction by luminescence.
Chain of Calcium-dependent protein kinase 1 (Plasmodium falciparum (isolate 3D7)) (P62344 whole entry, looked up): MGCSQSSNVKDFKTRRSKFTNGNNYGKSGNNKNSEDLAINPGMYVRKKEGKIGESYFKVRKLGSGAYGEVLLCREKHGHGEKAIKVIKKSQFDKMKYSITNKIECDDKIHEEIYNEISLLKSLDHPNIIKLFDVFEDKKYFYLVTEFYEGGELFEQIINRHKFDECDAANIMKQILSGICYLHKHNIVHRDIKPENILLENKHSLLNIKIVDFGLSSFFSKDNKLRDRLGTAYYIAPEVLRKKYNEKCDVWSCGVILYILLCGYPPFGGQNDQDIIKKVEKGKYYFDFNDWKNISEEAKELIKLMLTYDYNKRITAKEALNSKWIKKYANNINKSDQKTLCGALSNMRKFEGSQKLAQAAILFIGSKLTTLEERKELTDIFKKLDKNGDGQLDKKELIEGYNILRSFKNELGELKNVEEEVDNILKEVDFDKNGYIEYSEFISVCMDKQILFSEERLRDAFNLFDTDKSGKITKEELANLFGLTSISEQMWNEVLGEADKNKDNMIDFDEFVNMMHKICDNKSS
For test [6], the target named is Plasmodium falciparum protein kinase 6 (PK6, PF3D7_1337100) (UniProt Q8IDW1). Kind of test: PfPK6 kinase inhibitors, biochemical, TCAMS library (AID 1159586). The following applies: recombinant PfPK6, Kinase-Glo ATP depletion luminescence.
Chain of Plasmodium falciparum protein kinase 6 (PK6, PF3D7_1337100) (Q8IDW1 1-305): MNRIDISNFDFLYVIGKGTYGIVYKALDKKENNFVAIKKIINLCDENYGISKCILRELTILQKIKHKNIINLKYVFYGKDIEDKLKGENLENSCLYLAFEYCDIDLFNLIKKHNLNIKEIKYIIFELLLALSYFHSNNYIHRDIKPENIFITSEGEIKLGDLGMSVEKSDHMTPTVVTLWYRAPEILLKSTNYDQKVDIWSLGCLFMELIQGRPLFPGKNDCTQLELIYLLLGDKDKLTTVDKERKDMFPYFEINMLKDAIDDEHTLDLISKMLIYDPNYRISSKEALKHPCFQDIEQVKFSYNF
For test [7], the target named is Protein kinase 7 (PK7), Plasmodium falciparum 3D7 (PF3D7_0213400) (UniProt Q7YTF7). Put plainly: inhibition of Plasmodium PK7 catalytic activity – biochemical, TCAMS antimalarial set, Kinase-Glo luminescence (AID 1159587). The following applies: recombinant PfPK7, Kinase-Glo ATP depletion luminescence.
Chain of Protein kinase 7 (PK7), Plasmodium falciparum 3D7 (PF3D7_0213400) (Q7YTF7 1-343): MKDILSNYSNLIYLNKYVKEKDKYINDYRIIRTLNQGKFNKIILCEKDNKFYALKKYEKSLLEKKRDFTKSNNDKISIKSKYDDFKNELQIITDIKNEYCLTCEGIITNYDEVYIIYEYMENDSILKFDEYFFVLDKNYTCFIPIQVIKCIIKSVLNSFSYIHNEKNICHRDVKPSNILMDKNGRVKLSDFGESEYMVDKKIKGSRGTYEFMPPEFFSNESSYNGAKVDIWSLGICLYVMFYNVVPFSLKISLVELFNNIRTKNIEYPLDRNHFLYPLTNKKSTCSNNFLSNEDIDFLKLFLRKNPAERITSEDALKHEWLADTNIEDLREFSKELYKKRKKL
Test [8] has as its target Calcium-dependent protein kinase 4 (Plasmodium falciparum (isolate 3D7)) (UniProt Q8IBS5). Kind of test: PfCDPK4 kinase inhibitors, biochemical, TCAMS library (AID 1159588; cut-off not given, nearly all actives have IC50 up to about 0.91 µM). The following applies: recombinant PfCDPK4, Kinase-Glo ATP depletion luminescence.

Chain of Calcium-dependent protein kinase 4 (Plasmodium falciparum (isolate 3D7)) (Q8IBS5 whole entry, looked up): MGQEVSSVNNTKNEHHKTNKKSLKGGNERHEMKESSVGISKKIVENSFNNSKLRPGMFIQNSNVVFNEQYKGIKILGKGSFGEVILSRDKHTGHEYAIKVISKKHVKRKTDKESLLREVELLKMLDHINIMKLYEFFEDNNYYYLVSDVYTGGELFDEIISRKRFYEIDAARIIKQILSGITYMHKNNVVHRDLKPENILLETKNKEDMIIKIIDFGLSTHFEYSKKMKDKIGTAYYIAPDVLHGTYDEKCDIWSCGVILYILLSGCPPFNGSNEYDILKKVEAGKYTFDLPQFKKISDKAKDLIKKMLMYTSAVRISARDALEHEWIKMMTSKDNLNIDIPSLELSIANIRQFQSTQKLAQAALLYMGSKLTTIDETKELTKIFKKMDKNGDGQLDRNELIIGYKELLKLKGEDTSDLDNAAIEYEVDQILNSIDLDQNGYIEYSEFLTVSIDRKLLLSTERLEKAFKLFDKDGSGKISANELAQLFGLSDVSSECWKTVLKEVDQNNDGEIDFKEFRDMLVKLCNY

On to `O=C(Nc1ccc(-c2nc3ccccc3[nH]2)cc1)c1ccc(N2CCOCC2)c([N+](=O)[O-])c1`, for which the growth inhibition in test [1] is 28%; in test [4], 101% (active). For the same compound, the inhibition in test [2] was 47%; in test [3] it was -8%. The outcome in test [5], in test [6], in test [7] and in test [8] was inactive.
In the case of `Cc1cccc2[nH]c(-c3cccc(-c4ccc(NC(=O)Nc5ccsc5)cc4)c3)nc12`, the figures for the growth inhibition in test [1] and in test [4] were 99% (active) and 100% (active), respectively. In addition, the results for the inhibition in test [2] and in test [3] were 27% and 0%, respectively. Moreover, the result in test [5], in test [6], in test [7] and in test [8] was inactive.
As for `CCOc1c(CCNCCCCNCCc2ccc3ccccc3c2OCC)ccc2ccccc12`, the growth inhibition in test [1] was 87% (active); in test [4], 94% (active). The inhibition in test [2] was 100% (active); in test [3], -3%. The result in test [5], in test [6], in test [7] and in test [8] was inactive.
`COc1ccc(CN2CCC(CN3CC4(OC3=O)c3ccccc3-c3ccccc34)C2)c(O)c1` (stereo not given): the growth inhibition in test [1] was 79% (active); in test [4] it was 101% (active). Also, the inhibition is 22% in test [2] and -7% in test [3]. The result in test [5], in test [6], in test [7] and in test [8] was inactive.
`c1cc(-c2cc3ccc(C4=NCCN4)cc3[nH]2)ccc1C1=NCCN1`: the figures for the growth inhibition in test [1] and in test [4] were 99% (active) and 97% (active), respectively. In addition, the inhibition in test [2] was 15%; in test [3], -1%. The result in test [5], in test [6], in test [7] and in test [8] was inactive.
For the compound `CC(C)c1sc(N2CCN(C)CC2)nc1C(=O)Nc1ccc(F)cc1C(F)(F)F`, the growth inhibition is 99% (active) in test [1] and 101% (active) in test [4]. In addition, the figures for the inhibition in test [2] and in test [3] were 3% and 4%, respectively. In addition, the result in test [5], in test [6], in test [7] and in test [8] was inactive.
As for `O=C(C=Cc1ccc(Cl)c(Cl)c1)NCCCCCN1CCC(CCCNS(=O)(=O)c2cccc(C(F)(F)F)c2)CC1`, the growth inhibition in test [1] is 59% (active); in test [4], 100% (active). Further, the inhibition was 99% (active) in test [2] and 3% in test [3]. The outcome in test [5], in test [6], in test [7] and in test [8] was inactive.
With `O=C(Nc1ccc(Cl)cc1)c1ccc(CN2CCCN(Cc3ccc(F)cc3)CC2)cc1`, the growth inhibition in test [1] was 8%; in test [4], 91% (active). Also, the inhibition in test [2] is 48%; in test [3], 6%. Besides, the outcome in test [5], in test [6], in test [7] and in test [8] was inactive.
In the case of `CC(C)CNCc1cccc(-c2ccc(CN(CCCN3CCN(C)CC3)C(=O)CCC3CCCC3)cc2)c1`, the growth inhibition in test [1] is 89% (active); in test [4], 98% (active). Also, the inhibition was 82% (active) in test [2] and 0% in test [3]. The outcome in test [5], in test [6], in test [7] and in test [8] was inactive.
As to `COc1ccc(CCNCc2cc3c(C(C)(C)C)nn(-c4ccc(Cl)cc4)c3[nH]c2=O)cc1OC`, the results for the growth inhibition in test [1] and in test [4] were 99% (active) and 100% (active), respectively. For the same compound, the figures for the inhibition in test [2] and in test [3] were 13% and 5%, respectively. Also, the outcome in test [5], in test [6], in test [7] and in test [8] was inactive.
Take `Cc1nc2ccc(NC(=O)c3cc(S(=O)(=O)N(C)C)ccc3Cl)cc2s1`: the growth inhibition is 77% (active) in test [1] and 91% (active) in test [4]. Also, the inhibition in test [2] was 20%; in test [3], -2%. For the same compound, the result in test [5], in test [6], in test [7] and in test [8] was inactive.
As to `Fc1ccc2nc(-c3ccc(-c4ccc(CN5CCCCC5)cc4)s3)[nH]c2c1`, the growth inhibition in test [1] is 100% (active); in test [4], 92% (active). In addition, the inhibition in test [2] was 42%; in test [3], -2%. The result in test [5], in test [6], in test [7] and in test [8] was inactive.
Regarding `COc1ccc(Nc2nc(NC3CCN(Cc4ccccc4)CC3)cc(-c3ccncc3)n2)cc1`, the growth inhibition in test [1] was 40%; in test [4], 88% (active). For the same compound, the inhibition in test [2] was 26%; in test [3], 0%. Besides, the outcome in test [5], in test [6], in test [7] and in test [8] was inactive.
Take `C#CCOc1ccccc1CN1CCC(N2CCc3cc(NC(=O)c4cc(C)on4)ccc32)C1` (stereo not given): the growth inhibition in test [1] was 94% (active); in test [4], 95% (active). Also, the inhibition was 16% in test [2] and -2% in test [3]. The result in test [5], in test [6], in test [7] and in test [8] was inactive.
For the compound `CC(C)CNCc1cccc(-c2cccc(CN(CCN(C)C)C(=O)NCCc3ccccc3)c2)c1`, the growth inhibition was 83% (active) in test [1] and 99% (active) in test [4]. In addition, the inhibition in test [2] is 84% (active); in test [3], -4%. In addition, the outcome in test [5], in test [6], in test [7] and in test [8] was inactive.
In the case of `Clc1ccc(-c2ccc(CNCCCN3CCCC3)cc2)cc1`, the growth inhibition was 21% in test [1] and 91% (active) in test [4]. Besides, the inhibition was 47% in test [2] and -5% in test [3]. The outcome in test [5], in test [6], in test [7] and in test [8] was inactive.
Turning to `CCN(CC)CCN(Cc1ccc(-c2ccc(Br)cc2)cc1)C(=O)Cn1c(CCc2cccc(F)c2F)nc(=O)c2ccccc21`, the growth inhibition is 74% (active) in test [1] and 98% (active) in test [4]. In addition, the inhibition in test [2] is 37%; in test [3] it was 1%. Also, the result in test [5], in test [6], in test [7] and in test [8] was inactive.
On to `CC(C)n1ncc2c(C(=O)N3CCCC4CCCCC43)cc(C3CC3)nc21` (stereo not given), for which the growth inhibition in test [1] was 92% (active); in test [4], 99% (active). Further, the values for the inhibition in test [2] and in test [3] were 7% and 2%, respectively. In addition, the result in test [5], in test [6], in test [7] and in test [8] was inactive.
Turning to `O=C(Nc1ccc(Cl)cc1)N(CC1C[C@H]2CC[C@@H](C1)N2Cc1ccc(C(F)(F)F)cc1)c1ccc(N2CCOCC2)c(F)c1` (stereo not given in full), the growth inhibition was 36% in test [1] and 85% (active) in test [4]. Also, the inhibition in test [2] is 31%; in test [3] it was 0%. The result in test [5], in test [6], in test [7] and in test [8] was inactive.
As for `Cc1[nH]c(C)c(-c2ccc(-c3ccc(OCC(F)(F)F)cc3)nc2)c(=O)c1Cl`, the growth inhibition in test [1] was 96% (active); in test [4] it was 94% (active). Besides, the inhibition was 3% in test [2] and 4% in test [3]. In addition, the outcome in test [5], in test [6], in test [7] and in test [8] was inactive.

For orientation: inhibition means the change of the read-out against control, counted positive when it falls.
